Our source for the AC50 and outcome values is PubChem BioAssay (EPA / NIEHS).

Read-out in assay [1]: Cytochrome P450 3A4 (Homo sapiens) (UniProt P08684)
The assay is described as follows: CLD_CYP3A4_24hr: CellzDirect (CLD) Gene Expression Assay for xenobiotic metabolism (CYP3A4) at 24 hours (AID 2283689). The gist of the method: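 Primary human hepatocytes from two donors dosed daily with fresh compound for two days, 0.2% DMSO vehicle. CYP3A4 mRNA at 24 hr by qNPA chemiluminescence; gain-of-signal fit versus DMSO, cytotoxicity flagged by morphology.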

Read-out in assay [2]: ABC Transporter (ABCB1), ABCB1 (gene 5243)
Nature of the assay: CLD_ABCB1_48hr: CellzDirect (CLD) Gene Expression Assay for ABC Transporter (ABCB1) at 48 hours (AID 2283695). The essentials: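 Primary human hepatocytes from two donor preparations dosed daily on two consecutive days with 0.2% DMSO vehicle. Harvest at 48 h. ABCB1 mRNA quantified by qNPA with chemiluminescence and fitted for gain of signal versus DMSO.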

Read-out in assay [3]: glucuronosyltransferase (UGT1A1), UGT1A1 (gene 54658)
The assay is described as follows: CLD_UGT1A1_24hr: CellzDirect (CLD) Gene Expression Assay for glucuronosyltransferase (UGT1A1) at 24 hours (AID 2283696). The gist of the method: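 Primary human hepatocytes from two donor preparations were dosed (0.2% DMSO vehicle) and harvested at 24 h; UGT1A1 mRNA induction was quantified by chemiluminescent qNPA, fitted as gain relative to DMSO.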

Read-out in assay [4]: Cytochrome P450 2B6 (Homo sapiens) (UniProt P20813)
Nature of the assay: CLD_CYP2B6_48hr: CellzDirect (CLD) Gene Expression Assay for xenobiotic metabolism (CYP2B6) at 48 hours (AID 2283699).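 Further: actives raise transcript level above DMSO so potency reflects induction.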 The essentials: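 Primary human hepatocytes dosed daily for two days over multiple concentrations, 0.2% DMSO vehicle; CYP2B6 mRNA quantified at 48 h by qNPA chemiluminescence. Induction fitted as gain of signal versus DMSO; cytotoxicity annotated by morphology.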

Read-out in assay [5]: Cytochrome P450 2C9 (Homo sapiens) (UniProt P11712)
The assay is described as follows: CLD_CYP2C9_48hr: CellzDirect (CLD) Gene Expression Assay for xenobiotic metabolism (CYP2C9) at 48 hours (AID 2283701; active means hit-call score of the fitted dose curve at least 0.9, where 1 is the maximum; inactive means score below 0.9). The gist of the method: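 Primary human hepatocytes (two donor preparations) dosed daily for two days with test chemicals, 0.2% DMSO vehicle; harvested at 48 h. mRNA induction quantified by qNPA chemiluminescence, fitted for gain of signal against DMSO baseline; cytotoxicity annotated from phase-contrast morphology.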

Read-out in assay [6]: xenobiotic metabolism (CYP1A1), CYP1A1 (gene 1543)
The assay is described as follows: CLD_CYP1A1_48hr: CellzDirect (CLD) Gene Expression Assay for xenobiotic metabolism (CYP1A1) at 48 hours (AID 2283705). The essentials: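 Primary human hepatocytes from two donors dosed daily for two days at multiple concentrations, 0.2% DMSO vehicle; CYP1A1 mRNA induction at 48 h by qNPA chemiluminescence. Cytotoxicity noted by phase-contrast morphology.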

Read-out in assay [7]: glucuronosyltransferase (UGT1A1), UGT1A1 (gene 54658)
Nature of the assay: CLD_UGT1A1_48hr: CellzDirect (CLD) Gene Expression Assay for glucuronosyltransferase (UGT1A1) at 48 hours (AID 2283709).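 Further: actives increase expression relative to DMSO so potency refers to induction.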 The essentials: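 Human primary hepatocytes dosed daily for two days (0.2% DMSO vehicle), harvested at 48 h. UGT1A1 mRNA induction measured by quantitative nuclease protection assay with chemiluminescence; gain of signal versus DMSO; cytotoxicity flagged from morphology.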

Read-out in assay [8]: sulfotransferase (SULT2A), SULT2A1 (gene 6822)
The assay is described as follows: CLD_SULT2A_48hr: CellzDirect (CLD) Gene Expression Assay for sulfotransferase (SULT2A) at 48 hours (AID 2283710).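 Further: hits raise SULT2A1 transcript above the 0.2% DMSO vehicle baseline.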 The essentials:
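Primary human hepatocytes (two donor preparations) dosed daily for two days with chemicals at multiple concentrations, vehicle 0.2% DMSO; SULT2A1 mRNA induction at 48 h by quantitative nuclease protection assay, chemiluminescent read-out, fitted for gain of signal versus DMSO.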

Assay [9] in a line: CEETOX_H295R_MTT_cell_viability: Viability Assessment in the CeeTox HT-H295R MTT Assay (AID 2283718; active means hit-call score of the fitted dose curve at least 0.9, where 1 is the maximum; inactive means score below 0.9;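 on AC50: curve fitted both ways so AC50 may mark viability loss or gain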). The essentials:
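Human H295R adrenal cells, prestimulated 48 h with 10 uM forskolin, were exposed 48 h to chemicals in 0.1% DMSO. Viability was measured in the same wells by MTT (0.5 mg/ml, 4 h, 37 C), absorbance 570/650 nm, as percent of controls.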

A short description of assay [10]: Tanguay_ZF_120hpf_ActivityScore_legacy: (Legacy) Oregon State University Tanguay Lab 120 Hour Post-fertilization zebrafish Assay Score for Activity (AID 2283742).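 On AC50: dechorionated Tropical 5D wild-type zebrafish embryos held singly per well; static exposure from 6 hpf until 120 hpf at 28 °C.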 The gist of the method:
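Dechorionated Tropical 5D embryos, one per well from 6 hpf, statically exposed to 120 hpf at 28 °C in 0.64% DMSO. Mortality and malformations scored binary by brightfield microscopy; activity score combines 18 endpoints, fitted positively versus DMSO.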

Read-out in assay [11]: Broad substrate specificity ATP-binding cassette transporter ABCG2 (Homo sapiens) (UniProt Q9UNQ0)
The assay is described as follows: CLD_ABCG2_48hr: CellzDirect (CLD) Gene Expression Assay for ABC Transporter (ABCG2) at 48 hours (AID 2283704). The gist of the method: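 Primary human hepatocytes from two donors, dosed daily for 2 days, 0.2% DMSO vehicle, several concentrations. ABCG2 mRNA at 48 h by qNPA chemiluminescence, gain fitted versus DMSO; cytotoxicity flagged by morphology.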

Read-out in assay [12]: alkyl and aryl transferase (GSTA2), GSTA2 (gene 2939)
Nature of the assay: CLD_GSTA2_24hr: CellzDirect (CLD) Gene Expression Assay for alkyl and aryl transferase (GSTA2) at 24 hours (AID 2283693). The gist of the method: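 Primary human hepatocytes (two donor preparations) dosed daily for two days with chemicals at multiple concentrations (vehicle 0.2% DMSO); GSTA2 mRNA at 24 h measured by qNPA chemiluminescence, gain-of-signal versus DMSO.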

Read-out in assay [13]: sulfotransferase (SULT2A), SULT2A1 (gene 6822)
The assay is described as follows: CLD_SULT2A_24hr: CellzDirect (CLD) Gene Expression Assay for sulfotransferase (SULT2A) at 24 hours (AID 2283694). The essentials: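 Primary human hepatocytes from two donor preparations were dosed daily with fresh solutions, vehicle 0.2% DMSO. At 24 h, lysates went to quantitative nuclease protection (qNPA) with S1 digestion and chemiluminescent readout. Cytotoxicity was annotated from phase-contrast morphology.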

Read-out in assay [14]: xenobiotic metabolism (CYP1A2), CYP1A2 (gene 1544)
Nature of the assay: CLD_CYP1A2_48hr: CellzDirect (CLD) Gene Expression Assay for xenobiotic metabolism (CYP1A2) at 48 hours (AID 2283703). The gist of the method:
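Primary human hepatocytes from two donor preparations were dosed daily for two days at multiple concentrations in 0.2% DMSO vehicle. CYP1A2 mRNA was measured at 48 hours by chemiluminescent quantitative nuclease protection assay, with gain of signal fitted versus DMSO and cytotoxicity annotated from morphology.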

Read-out in assay [15]: organic anion transporter (SLCO1B1), SLCO1B1 (gene 10599)
Nature of the assay: CLD_SLCO1B1_48hr: CellzDirect (CLD) Gene Expression Assay for organic anion transporter (SLCO1B1) at 48 hours (AID 2283707). The gist of the method: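 Primary human hepatocytes from two donor preparations dosed daily for two days with multiple concentrations, 0.2% DMSO vehicle. SLCO1B1 mRNA at 48 h by quantitative nuclease protection assay, chemiluminescence; gain-of-signal fitted versus DMSO.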

The nature of assay [16]: STM_H9_OrnithineISnorm_perc: Stemina devTOX quickPredict H9 human embryonic stem cell (hESC)-based Assay for Ornithine (ORN) Metabolite Biomarker, Normalized (AID 2283712; active means hit-call score of the fitted dose curve at least 0.9, where 1 is the maximum; inactive means score below 0.9;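 further: ornithine released into spent medium during last day measured by mass spectrometry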). The essentials:
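Undifferentiated H9 hESCs exposed 72 h with daily media and compound renewal; final 24-h conditioned medium analysed by UPLC-HRMS. Ornithine peak area normalised to spiked C13 standard and to median 0.1% DMSO control; viability by CellTiter-Fluor.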

Assay [17] can be described thus: STM_H9_CystineISnorm_perc: Stemina devTOX quickPredict H9 human embryonic stem cell (hESC)-based Assay for Cystine (CYSS) Metabolite Biomarker, Normalized (AID 2283713; active means hit-call score of the fitted dose curve at least 0.9, where 1 is the maximum; inactive means score below 0.9). The essentials:
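Undifferentiated H9 hESCs exposed 72 h, compound and media replaced every 24 h; final 24-h media analysed by UPLC-HRMS. Cystine normalized to C13 spike-in standard and median 0.1% DMSO control.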

Assay [18] can be described thus: STM_H9_OrnCyssISnorm_ratio: Stemina devTOX quickPredict H9 human embryonic stem cell (hESC)-based Assay for Ornithine (ORN):Cystine (CYSS) Ratio (AID 2283714). The essentials: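 Undifferentiated H9 hESCs exposed 72 h, media and compound replaced every 24 h; final 24-h conditioned media deproteinized and analysed by UPLC-HRMS against C13 spike-ins. Value is the internal-standard-normalized ORN/CYSS ratio versus 0.1% DMSO.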

Values joined by “and” are separate entries in the source; they are usually repeats but may differ in a detail not shown here. Equal entries are not always repeated. Inconclusive results are not listed. More than one record can exist for a structure, and the calls need not agree. Active and inactive are the calls of the source. How the source made its calls, unless noted: active means hit-call score of the fitted dose curve at least 0.9, where 1 is the maximum; inconclusive means response in the unintended direction; inactive means score below 0.9.

Sequence of Broad substrate specificity ATP-binding cassette transporter ABCG2 (Homo sapiens) (Q9UNQ0 whole entry, looked up): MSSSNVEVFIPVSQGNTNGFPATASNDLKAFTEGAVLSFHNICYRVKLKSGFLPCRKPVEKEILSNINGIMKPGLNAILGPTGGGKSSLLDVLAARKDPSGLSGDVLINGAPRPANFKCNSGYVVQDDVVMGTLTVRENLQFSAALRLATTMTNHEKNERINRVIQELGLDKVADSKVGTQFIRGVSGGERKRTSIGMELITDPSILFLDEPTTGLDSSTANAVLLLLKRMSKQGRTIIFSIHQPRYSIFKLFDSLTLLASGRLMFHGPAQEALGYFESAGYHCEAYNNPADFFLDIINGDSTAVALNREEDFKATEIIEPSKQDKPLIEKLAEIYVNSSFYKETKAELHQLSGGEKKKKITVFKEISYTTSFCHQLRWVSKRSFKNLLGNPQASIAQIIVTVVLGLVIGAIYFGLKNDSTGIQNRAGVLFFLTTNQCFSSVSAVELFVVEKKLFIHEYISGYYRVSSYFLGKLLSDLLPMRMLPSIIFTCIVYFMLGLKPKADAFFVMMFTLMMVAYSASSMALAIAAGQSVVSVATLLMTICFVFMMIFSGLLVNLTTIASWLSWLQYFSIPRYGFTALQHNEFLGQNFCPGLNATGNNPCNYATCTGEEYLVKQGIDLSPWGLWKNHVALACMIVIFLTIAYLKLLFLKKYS
Sequence of Cytochrome P450 3A4 (Homo sapiens) (P08684 whole entry, looked up): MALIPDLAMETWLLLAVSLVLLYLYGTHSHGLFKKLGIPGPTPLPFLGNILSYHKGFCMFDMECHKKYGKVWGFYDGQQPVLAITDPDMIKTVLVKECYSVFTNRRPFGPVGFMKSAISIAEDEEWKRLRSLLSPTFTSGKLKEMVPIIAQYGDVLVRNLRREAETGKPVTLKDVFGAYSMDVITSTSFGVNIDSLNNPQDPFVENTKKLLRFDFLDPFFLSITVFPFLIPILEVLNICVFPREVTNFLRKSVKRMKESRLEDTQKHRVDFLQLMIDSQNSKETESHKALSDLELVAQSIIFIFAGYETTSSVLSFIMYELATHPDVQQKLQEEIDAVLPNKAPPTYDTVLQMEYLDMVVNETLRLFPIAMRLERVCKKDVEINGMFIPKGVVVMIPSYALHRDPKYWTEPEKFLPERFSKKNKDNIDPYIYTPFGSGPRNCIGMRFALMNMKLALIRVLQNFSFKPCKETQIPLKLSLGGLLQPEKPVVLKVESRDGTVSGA

Take `CNC(=O)Oc1ccccc1OC(C)C`: the AC50 is 5.41 µM (active) in assay [1] and 1.51 µM (active) in [4]. The molecule was called inactive in assay [2], in assay [3], in assay [5], in assay [6], in assay [7] and in assay [8]. Also, the molecule was called inactive in assay [9] and in [10].

As to `CCC(C)(C)C(=O)OC1=C(c2ccc(Cl)cc2Cl)C(=O)OC12CCCCC2`, the AC50 in [1] was 0.0493 µM (active). Further, the molecule was called inactive in assay [2], in [3], in assay [5], in [11], in assay [6] and in assay [7]. Further, the molecule was classed as inactive in assay [8], in assay [9] and in assay [10].

As to `Oc1cc(Cl)ccc1Oc1ccc(Cl)cc1Cl`, the result in assay [12], in assay [13], in assay [2], in [3], in assay [14] and in [11] was inactive. Besides, the outcome in assay [6], in assay [15], in assay [7], in [8], in [9] and in assay [10] was inactive. Further, the AC50 in assay [16] was 86.3 µM (active); in assay [17], 81.2 µM (active); in assay [18], 75.8 µM (active); in assay [9], 0.0234 µM (active); in [10], 41.4 µM (active) and 46.5 µM (active).

For the molecule `COc1cc(OC)nc(NC(=O)NS(=O)(=O)c2cc(NC=O)ccc2C(=O)N(C)C)n1`, the molecule was called inactive in assay [12], in [13], in assay [2], in assay [3], in assay [5] and in assay [11]. Also, the molecule was classed as inactive in assay [6], in assay [15], in assay [7] and in [8].

Take `O=C(O)CCCOc1ccc(Cl)cc1Cl`: the call in assay [1], in [13], in assay [2], in assay [3], in assay [5] and in assay [11] was inactive. Further, the call in [6], in assay [7], in assay [8] and in assay [10] was inactive.

As to `O=C(Nc1ccccc1)Nc1cnns1`, the result in assay [11], in assay [16] and in [10] was inactive. Also, the AC50 in assay [6] was 20 µM (active); in assay [7], 9.87 µM (active); in [8], 6.28 µM (active); in assay [17], 58.7 µM (active); in assay [18], 58.3 µM (active); in assay [9], 65.5 µM (active).
